In PubChem BioAssay (Tox21) one finds Potency data, which are given here for 40 molecules.

SMILES strings stand for the structures. Records with an inconclusive call do not appear. A call without a number means that no potency is given here. The source made the active and inactive calls. Calls follow the shape of the dose curve; as a rule, active = well fitted cell-killing curve with a large enough effect in the repeat runs; inconclusive = weak or mixed curves; inactive = flat fitted curve, though single readings scatter.
Potency is read from the fitted curve at half-maximal effect.

This test in a line: qHTS RealTime-Glo MT Cell Viability Assay in HepG2 cells - 8 hour (AID 1224873). Also: nearly all actives have a fitted effect of over 55% in size. As to conditions: RealTime-Glo luminescence; series mostly up to 76.8 µM. An excerpt: National Center for Advancing Translational Sciences [NCATS]
NIH Chemical Genomics Center [NCGC]
U.S. Environmental Protection Agency [EPA]
National Institutes of Environmental Health Sciences [NIEHS]
National Toxicology Program [NTP]
U.S. Food and Drug Administration [FDA]
Measure of cell viability is critical in the cell-base assay. Analysis of cell viability is necessary for the characterization of cell responses to cytotoxic drugs and environmental stress. A RealTime-Glo MT Cell Viability Assay to monitor cell viability in real time of continues cell culture during 40 hours of compound treatment was used to screen Tox21 10K library compounds in HepG2 cells. The RealTime-Glo MT Cell Viability Assay is a nonlytic, homogeneous, bioluminescent method to measure cell viability in real time using a simple, plate-based method. The assay involves adding NanoLuc luciferase and a cell-permeant prosubstrate to cells in culture. Viable cells reduce the proprietary prosubstrate to generate a substrate for NanoLuc luciferase. This substrate diffuses from cells into the surrounding culture medium, where it is rapidly used by the NanoLuc Enzyme to produce a luminescent signal. The signal correlates with the number of viable cells, making the assay well suited for cytotoxicity studies.
Tox21 Assay Protocol Summary:
The mixture of HepG2 cell suspension and reagents were dispensed at 600cells/6 ul/well in 1536-well tissue culture treated black solid bottom plates using a Multidrop dispenser. After the assay plates were incubated at a 37 C/5% CO2 incubator for 5 hours, 23 nL of compounds dissolved in DMSO, positive and negative controls was transferred to the assay plate by a pintool work station. The plates were incubated at 37 C for 40 hours. The luminescence intensity were measured at 0h, 8h, 16h, 24h, 32h and 40h time points using ViewLux plate reader during compound treatment.
For the molecule `O=C=Nc1cccc(C(F)(F)F)c1`, the Potency entry is “inactive”.

Consider `O=C1CCCCCCCCCCOCCCCO1`, for which the Potency result was “inactive”.

On to `O=C(CCc1ccc(O)cc1)c1c(O)cc(O)cc1O`, for which the Potency result was “inactive”.

Regarding `CCCCC(CC)COP(=O)(O)O` (stereo not given), the Potency result was “inactive”.

`CC[C@]1(O)C[C@H]2CN(CCc3c([nH]c4ccccc34)[C@@](C(=O)OC)(c3cc4c(cc3OC)N(C=O)[C@H]3[C@@](O)(C(=O)OC)[C@H](OC(C)=O)[C@]5(CC)C=CCN6CC[C@]43[C@@H]65)C2)C1`: the Potency entry was “inactive”.

Take `CCOc1cccc(-n2cc(C(=O)N3CCN(c4cc(C(=O)O)c5ccccc5c4)CC3)nc2-c2ccc(C)cc2)c1`: the Potency entry was “inactive”.

Regarding `C=CC(C)(CCC=C(C)C)OC(=O)CC(C)C` (stereo not given), the Potency entry was “inactive”.

For `CCOC(=O)c1ccccc1C(=C1C=C(Br)C(=O)C(Br)=C1)c1cc(Br)c(O)c(Br)c1`, the Potency entry was “inactive”.

Consider `C=C(C)CCCC(C)CCO` (stereo not given), for which the Potency entry was “inactive”.

As for `C[C@@H]1CC(=O)NN=C1c1ccc(NN=C(C#N)C#N)cc1`, the Potency entry was “inactive”.

For the molecule `C[C@]1(Cn2ccnn2)[C@H](C(=O)O)N2C(=O)C[C@H]2S1(=O)=O`, the Potency entry is “inactive”.

In the case of `CCOc1ccccc1O[C@H](c1ccccc1)[C@H]1CNCCO1`, the Potency result was “inactive”.

For `CCOC(=O)[C@H](CCc1ccccc1)N[C@@H](C)C(=O)N(CC(=O)O)C1Cc2ccccc2C1`, the Potency result is “inactive”.

Take `CNC(=O)c1cnn(-c2nc(N)c3ncn([C@@H]4O[C@H](CO)[C@@H](O)[C@H]4O)c3n2)c1`: the Potency result was “inactive”.

With `Nc1cccc2c1CN(C1CCC(=O)NC1=O)C2=O` (stereo not given), the Potency entry is “inactive”.

In the case of `CCOC(=O)c1ccc(C#Cc2ccc3c(c2)C(C)(C)CCS3)nc1`, the Potency entry is “inactive”.

Turning to `CC(C)(C)C(=O)C(=O)O`, the Potency entry is “inactive”.

In the case of `C[C@H]1c2cccc(O)c2C(O)=C2C(=O)[C@]3(O)C(O)=C(C(N)=O)C(=O)[C@@H](N(C)C)[C@@H]3[C@@H](O)[C@@H]21`, the Potency entry is “inactive”.

Regarding `Cc1cc(O)c(C)c(C)c1O`, the Potency result is “inactive”.

For `Oc1cc2c(cc1O)[C@H]1c3ccc(O)c(O)c3OC[C@@]1(O)C2`, the Potency was 39.4 µM (active).

Turning to `CCOC(=O)c1ccc(I)cc1`, the Potency result is “inactive”.

With `CC(C)COCC(CN(Cc1ccccc1)c1ccccc1)N1CCCC1` (stereo not given), the Potency was 23.9 µM (active).

As for `O=C(O)CCC(=O)C(=O)O`, the Potency result is “inactive”.

Take `CC1(C)S[C@@H]2[C@H](NC(=O)C(c3ccccc3)S(=O)(=O)O)C(=O)N2[C@H]1C(=O)O` (stereo not given in full): the Potency entry is “inactive”.

`O=C1c2ccccc2C(=O)C1(O)O`: the Potency result was “inactive”.

For the molecule `O=C(/C=C/c1ccc(O)c(O)c1)O[C@@H]1C[C@@](OC(=O)/C=C/c2ccc(O)c(O)c2)(C(=O)O)C[C@@H](O)[C@@H]1O`, the Potency entry was “inactive”.

On to `CCOC(=O)C1=C(C)NC(C)=C(C(=O)OC)C1c1cccc(Cl)c1Cl` (stereo not given), for which the Potency was 19 µM (active).

Consider `C=CCc1ccccc1OCC(O)CNC(C)C` (stereo not given), for which the Potency result is “inactive”.

`CC[N+](CC)(CCNC(=O)C(=O)NCC[N+](CC)(CC)Cc1ccccc1Cl)Cc1ccccc1Cl`: the Potency entry was “inactive”.

Consider `Cc1cc(C)c(N)cc1C`, for which the Potency entry was “inactive”.

For `CC1CC(OC(=O)C(O)c2ccccc2)CC(C)(C)N1C` (stereo not given), the Potency result was “inactive”.

With `CCC(C)COC(=O)CC(C)C` (stereo not given), the Potency entry was “inactive”.

Take `COC(=O)C1=C(C)NC(C)=C(C(=O)O[C@@H]2CCCN(Cc3ccccc3)C2)[C@@H]1c1cccc([N+](=O)[O-])c1`: the Potency result was “inactive”.

Regarding `OCCOCC#CCOCCO`, the Potency entry was “inactive”.

For the molecule `O=c1cc(-c2ccccc2)oc2cc(O)cc(O)c12`, the Potency entry is “inactive”.

`CCCCCCCCN`: the Potency entry was “inactive”.

`CCCC(=O)C(=O)O`: the Potency entry was “inactive”.

For the molecule `CC(=O)Nc1ccc(C)cc1C`, the Potency entry is “inactive”.

As to `CC1CC(C)C(=O)C1=O` (stereo not given), the Potency entry is “inactive”.

`NC1[C@H]2CN(c3nc4c(cc3F)c(=O)c(C(=O)O)cn4-c3ccc(F)cc3F)C[C@@H]12` (stereo not given in full): the Potency entry was “inactive”.
